An excerpt weighted towards active compounds, which were near 0.37% of everything screened.
MBNL1-CUG inh – qHTS Assay for Inhibitors of MBNL1-poly(CUG) RNA binding; Muscleblind-like protein 1 (Homo sapiens), Q9NR56; TR-FRET MBNL1-His/biotin-(CUG)12 binding, 665/545 ratio; Potency, µM (top dose mostly 57.5 µM), most hits filed as inhibitors; 280,000 compounds, 0.036% hits; AID 2675, 2010; active means well fitted inhibition curve with a large enough effect in the signal ratio, with a control signal flat, not every such curve was filed as active; inconclusive means small, poorly fitted or top-dose-only effect, or effect the other way, or a change in a side signal; inactive means no such curve, though single readings can be large or run the other way; the % refers to the signal ratio
Target sequence (Q9NR56 whole entry, looked up): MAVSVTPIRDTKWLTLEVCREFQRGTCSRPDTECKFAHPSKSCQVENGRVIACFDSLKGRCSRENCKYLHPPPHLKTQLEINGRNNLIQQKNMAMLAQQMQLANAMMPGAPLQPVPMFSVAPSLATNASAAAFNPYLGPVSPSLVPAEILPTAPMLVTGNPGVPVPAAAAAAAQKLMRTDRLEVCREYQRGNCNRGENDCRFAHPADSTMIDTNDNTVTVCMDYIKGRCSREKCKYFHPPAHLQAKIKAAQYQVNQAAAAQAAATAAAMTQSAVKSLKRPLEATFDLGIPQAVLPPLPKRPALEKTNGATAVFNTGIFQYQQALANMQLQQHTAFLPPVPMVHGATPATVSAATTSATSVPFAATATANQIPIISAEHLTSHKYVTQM
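Ratiometric TR-FRET (665 over 545 nm, excitation 340 nm) tracks disruption of MBNL1-His/biotin-(CUG)12 complex after 60 min at room temperature, with compounds at 92 nM to 58 uM final.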
Vif-APOBEC3G blk – qHTS for Inhibitors of Vif-A3G Interactions: qHTS; DNA dC->dU-editing enzyme APOBEC-3G (Homo sapiens), Q9HC16; HeLa A3G-eYFP + Vif (tagged APOBEC3G with the HIV-1 protein that degrades it), YFP fluorescence, overnight; Potency, µM (doses to about 46.1 µM), most hits filed as inhibitors; 410,000 compounds, 0.076% hits; AID 602310, 2012; further: nearly all actives have a fitted effect of over 60% in size
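Read-out is eYFP fluorescence (Ex 488/Em 500-530) from Vif-expressing HeLa A3G-eYFP cells; more signal means A3G escaped Vif-mediated degradation. Cells plated overnight, compound pinned in, incubated overnight at 37 deg C.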
Vif-APOBEC3F blk – qHTS for Inhibitors of Vif-A3F Interactions: qHTS; HeLa A3F-eYFP + Vif (tagged APOBEC3F with the HIV-1 protein that degrades it), YFP fluorescence increase; Potency, µM (series often up to 46.1 µM); 390,000 compounds, 0.2% hits; AID 602313, 2012; further: nearly all actives have a fitted effect of over 65% in size
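Fluorescence increase (Ex 488/Em 500-530) after overnight compound treatment at 37 deg C flags inhibition of Vif-driven A3F-eYFP loss in stable HeLa A3F-eYFP/Vif cells seeded overnight beforehand.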
Epigenetic reg – Quantitative High-Throughput Screen for Regulators of Epigenetic Control | murine LDR cells, GFP reporter derepression, 30 h | Potency, µM (doses to about 53.9 µM), hits mostly activators | 280,000 compounds, 0.2% hits; further: nearly all actives have a fitted effect of over 60% in size
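Murine LDR cells carrying a silenced, genomically integrated CMV-driven GFP reporter were exposed to compound for 30 hours at 37 C. After PBS washes, GFP-positive cells (20–120 um objects) were counted by laser-scanning microplate cytometry.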
CBFb-RUNX1 inh – qHTS Assay for Compounds Blocking the Interaction Between CBF-beta and RUNX1 for the Treatment of Acute Myeloid Leukemia. AlphaScreen CBFb-His/RUNX1-biotin binding, biochemical. Potency, µM (doses to about 59.8 µM), hits mostly inhibitors. 230,000 tested, under 10 active
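AlphaScreen binding: CBFb-His and RUNX1-biotin (30 nM each) preincubated 20 min, compound added for 15 min, then nickel and streptavidin beads for 90 min, all at room temperature. Disruption of the interaction by any mechanism counts as activity.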
TSG101-PTAP inh – qHTS Assay for Iinhibitors of HIV-1 Budding by Blocking the Interaction of PTAP/TSG101. 340,000 tested, under 10 active. Potency, µM (doses to about 115 µM), usual class: inhibitors. Fluorescence polarization, FITC-PTAP peptide / Tsg101 binding. Tumor susceptibility gene 101 protein (Homo sapiens), Q99816. AID 493005, 2010; active means well fitted inhibition curve with a large enough effect in the main read-out, with a control signal flat, not every such curve was filed as active; inconclusive means small, poorly fitted or top-dose-only effect, or effect the other way, or a change in a side signal; inactive means no such curve, though single readings can be large or run the other way
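Steps: Tsg101 binding domain dispensed (10 uM final), compounds pinned in DMSO, FITC-labeled PTAP-motif peptide added (50 nM final); after 20 min binding at room temperature, polarization measured.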
Parental c127i – Parental Cell Counter Screen Assay for Epigenetic Modulators: Hit Validation. shares compounds with Epigenetic reg. mouse c127i parental cells, fluorescent cell count, 30 h. Potency, µM, actives largely listed as activators. 60 compounds, 20% hits. AID 493065, 2011
HCC4017 tox – HCC4017 Cell Viability Secondary Assay for qHTS Assay for Epigenetic Modulators; shares compounds with Epigenetic reg; HCC4017 NSCLC viability, CellTiter-Glo ATP luminescence, 72 h; Potency, µM (doses to about 46.1 µM), usual class: cytotoxic; 45 compounds, 30% hits
H358 viab – H358 Cell Viability Secondary Assay for qHTS Assay for Epigenetic Modulators: Round 2; shares compounds with Epigenetic reg; H358 NSCLC viability, ATP luminescence, 72 h; Potency, µM (titrated, usually from 46.1 µM), actives largely listed as cytotoxic; 45 compounds, 30% hits; AID 493074, 2011
MBNL1-CUG FRET – qHTS Assay for Inhibitors of MBNL1-poly(CUG) RNA binding: Initial hit validation from the primary screen; shares compounds with MBNL1-CUG inh; TR-FRET MBNL1-His / biotin-(CUG)12 binding, 60 min; Potency, µM (top dose mostly 57.6 µM), most hits filed as inhibitors; 140 compounds, 50% hits
MBNL1-CUG Alpha – qHTS Assay for Inhibitors of MBNL1-poly(CUG) RNA binding: Initial hit validation in AlphaScreen assay for MBNL1-(CUG)12 binding; shares compounds with MBNL1-CUG inh; Potency, µM (series often up to 57.7 µM), usual class: inhibitors; 140 compounds, 30% hits; AlphaScreen MBNL1-His / biotin-(CUG)12 binding; AID 493205, 2011
MBNL1 HTRF CS – qHTS Assay for Inhibitors of MBNL1-poly(CUG) RNA binding: Counterscreen HTRF assay; shares compounds with MBNL1-CUG inh; His-Menin/biotin-MLL peptide TR-FRET counterscreen; Potency, µM (titrated, usually from 57.6 µM), most hits filed as inhibitors; 120 compounds, 20% hits
A number is an active result; n = inactive; u = inconclusive; x = not tested or not shown; [ ] = remark or other dose. Unless noted, the call rests on the fitted dose curve; in most records, active means well fitted curve in the direction sought with a large enough effect; inconclusive means small, poorly fitted or top-dose-only effect, or another doubt; inactive means no such curve, though single readings can be large; an effect the other way counts as inactive or inconclusive.

SMILES	MBNL1-CUG inh	Vif-APOBEC3G blk	Vif-APOBEC3F blk	Epigenetic reg	CBFb-RUNX1 inh	TSG101-PTAP inh	Parental c127i	HCC4017 tox	H358 viab	others
O=C(NC1CCCCC1)c1ccccc1NC(=O)C1CC(=O)N(c2ccccc2)C1 (stereo not given)	40µM	n	n	n	n	n	x	x	x	MBNL1-CUG FRET=n;MBNL1-CUG Alpha=n;MBNL1 HTRF CS=n
CCCN1C(=O)/C(=C/c2c(NCCCOC(C)C)nc3c(C)cccn3c2=O)SC1=S	n	n	u	u	n	u	x	x	x
Cc1ccc(-c2nnc(Nc3ccc(OCC(N)=O)cc3)c3ccccc23)cc1S(=O)(=O)N(C)C	x	n	n	n	x	x	x	x	x
Oc1ccc(Br)cc1C=Nc1ccc2c3c(cccc13)CC2	x	u	n	3.5µM	n	n	n	n	u
COc1nc(Nc2nc3ccccc3c(=O)[nH]2)nc2ccc(C)cc12	n	n	n	u	n	n	n	2.8µM	3.1µM
Cc1ccc(/C=[N+](\[O-])c2ccc(N(C)C)cc2)c2nsnc12	u	n	n	u	u	n	n	14µM	28µM
Cc1cc(C=O)c(C)c2c1[nH]c1ccccc12	x	n	n	x	x	n	x	x	x
O=C(N/N=C/c1ccc(N2CCCCC2)o1)c1ccccc1	u	n	n	n	n	n	x	x	x
O=C(Nc1nccs1)[C@@H]1CC=C[C@@H]2CCN(C3CC3)C(=O)[C@@H]21	x	n	x	x	x	x	x	x	x
C/C1=C2N=C(/C=C3N=C(/C(C)=C4\[N-]C(C)(C5N=C1C(C)(CCC(=O)NCC(C)OP(=O)([O-])O[C@H]1C(O)C(n6cnc7cc(C)c(C)cc76)O[C@@H]1CO)C5CC(N)=O)C(C)(CC(N)=O)C4CCC(N)=O)C(C)(CC(N)=O)C\3CCC(N)=O)C(C)(C)C/2CCC(N)=O.[CH2-]C1OC(n2cnc3c(N)ncnc32)C(O)C1O.[Co] (stereo not given in full)	x	x	x	n	n	x	x	x	x	MBNL1-CUG FRET=0.12µM;MBNL1-CUG Alpha=5.2µM
O=C(O)CCCCCN1C(=O)/C(=C\c2ccc(-c3ccc(Cl)cc3)o2)SC1=S	n	n	u	3.5µM	n	n	7.9µM	x	x
CCN(CC)CCCNC(=O)CSc1c2c(nc3cc(Cl)ccc13)CCCC2	n	n	n	u	n	n	n	u	28µM
COc1cccc(/C=C(/C#N)c2ccc(F)cc2)c1OCc1cccc(C(=O)O)c1	n	n	n	n	n	n	x	x	x
O=C(NC1CCCCC1)c1ccccc1NC(=O)C1CC(=O)N(c2ccc(Cl)cc2)C1 (stereo not given)	16µM	n	n	n	n	n	x	x	x	MBNL1-CUG FRET=n;MBNL1-CUG Alpha=u;MBNL1 HTRF CS=n
Cc1ccc(S(=O)(=O)Oc2ccccc2/C=N/N=C(N)N)cc1	18µM	n	n	n[10.1 µM]	n	n	x	x	x	MBNL1-CUG FRET=16µM;MBNL1-CUG Alpha=n;MBNL1 HTRF CS=u
N#Cc1sc2nc(-c3ccccc3)cc(C(F)(F)F)c2c1N	n	n	u	u	n	n	16µM	x	x
O=C1C=C(Nc2ccc(Cl)cc2)C(=O)N1c1ccc(Cl)cc1	x	n	u	10µM	n	n	u	n	n
CCCCN(CCCNC(=O)CN1N=C(c2ccccc2)CCC1=O)c1ccccc1	x	n	n	n	x	x	x	x	x
CCCn1cc(S(=O)(=O)c2cc(C)ccc2C)c(=O)c2cc(F)c(N3CCOCC3)cc21	x	n	n	n	x	x	x	x	x
C(=C\c1ccc2ccccc2n1)/c1cccnc1	x	n	x	x	x	x	x	x	x
C(=N\Nc1nc(-c2ccccn2)nc2ccccc12)/c1ccccc1	x	n	x	10µM	n	x	n	0.4µM	u
C(=N\Nc1nc(-c2cccnc2)nc2ccccc12)/c1ccccc1	n	n	n	n	n	n	x	x	x
CSc1ccc(/C=C2\C=Cc3cc([N+](=O)[O-])ccc32)cc1	x	n	x	x	x	x	x	x	x
O=C(CSc1cccc2cccnc12)N1CCCC1	n	u	n	n	x	n	x	u	n
Cc1ccc(C)c2c(C)ccnc12	x	n	x	x	x	x	x	x	x
COc1cccc(/C=N/NC(=O)c2cc(-c3ccc(C)cc3)n[nH]2)c1O	x	x	x	n	x	x	x	x	x
O=C(CSc1c2c(nc3cc(Cl)ccc13)CCCC2)NCCCN1CCOCC1	n	n	n	n	n	n	x	x	x
S=C(Nc1ccccc1)c1ccccn1	n	u	n	5.6µM	n	n	22µM	n	n

Screens as filed in PubChem.
